According to article PMC5540273 (PLoS ONE, 2017):

Key:
Conditions in all cases: concentration: 1 μM, replicates: in singlicate; n = 1
NIM1 = system: T1, NIM1
T1 construct: gene MGC42105

NLK = system: NLK
OSR1 = system: T2, OSR1
T2 construct: gene OXSR1

PAK1 = system: PAK1
PAK2 = system: PAK2
PAK3 = system: PAK3
PAK4 = system: PAK4
PAK6 = system: PAK6
PAK7 = system: PAK7
PCTK1 = system: T3, PCTK1
T3 construct: gene CDK16

PCTK2 = system: T4, PCTK2
T4 construct: gene CDK17

PCTK3 = system: T5, PCTK3
T5 construct: gene CDK18

PDGFRA = system: PDGFRA
PDGFRB = system: PDGFRB
PDPK1 = system: PDPK1
PFTAIRE2 = system: PFTAIRE2
PFTK1 = system: T6, PFTK1
T6 construct: gene CDK14

PHKG1 = system: PHKG1
PHKG2 = system: PHKG2
PIK3C2B = system: PIK3C2B
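Further: KINOMEscan kinase panel screen.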

Row | Structure (SMILES) | %Inh (NIM1) | %Inh (NLK) | %Inh (OSR1) | %Inh (PAK1) | %Inh (PAK2) | %Inh (PAK3) | %Inh (PAK4) | %Inh (PAK6) | %Inh (PAK7) | %Inh (PCTK1) | %Inh (PCTK2) | %Inh (PCTK3) | %Inh (PDGFRA) | %Inh (PDGFRB) | %Inh (PDPK1) | %Inh (PFTAIRE2) | %Inh (PFTK1) | %Inh (PHKG1) | %Inh (PHKG2) | %Inh (PIK3C2B)
1 | O=C(Nc1cccc(-c2nn3ncccc3c2-c2ccnc(Nc3ccccc3)n2)c1)c1c(F)cccc1F [GSK198271] | 4% | 95.1% | 16% | 24% | 16% | 31% | 0% | 1% | 0% | 10% | 0% | 17% | 65% | 100% | 0% | 23% | 0% | 0% | 0% | 0%
2 | FC(F)(F)c1ccc(/C=C/c2cncnc2Nc2ccc3[nH]c(Cc4ccccc4)nc3c2)cc1 [GW709199] | 0% | 9% | 0% | 4% | 16% | 0% | 0% | 0% | 0% | 0% | 0% | 4% | 0% | 0% | 0% | 33% | 15% | 43% | 0% | 0%
3 | CC(C)c1nc(-c2cccc(NS(=O)(=O)c3c(F)cccc3F)c2F)c(-c2ccnc(Nc3ccc(N4CCOCC4)nc3)n2)s1 [GSK2008607] | 1% | 97.5% | 0% | 27% | 18% | 93.3% | 0% | 9% | 20% | 99.5% | 100% | 100% | 90% | 100% | 0% | 94.6% | 98.7% | 0% | 0% | 49%
4 | C[C@@H](Oc1cc(-n2cnc3cc(-c4ccnc(NCCS(C)(=O)=O)c4)ccc32)sc1C(N)=O)c1ccccc1Cl [GSK907232] | 69% | 14% | 20% | 6% | 32% | 26% | 0% | 0% | 0% | 7% | 9% | 25% | 71% | 97.4% | 28% | 14% | 12% | 0% | 2% | 0%
5 | O=C(Nc1cccc(-c2nn3ccccc3c2-c2ccnc(Nc3cccc(F)c3)n2)c1)c1c(F)ccc(F)c1Cl [GSK357952] | 7% | 46% | 2% | 0% | 2% | 16% | 0% | 0% | 15% | 0% | 0% | 9% | 18% | 99.7% | 36% | 20% | 2% | 0% | 0% | 0%
6 | Cc1cccc(Nc2nc(N[C@H]3CCNC3)ncc2C(N)=O)c1.Cl [GSK2197149] | 11% | 0% | 18% | 38% | 70% | 66% | 95.8% | 78% | 98% | 14% | 7% | 34% | 58% | 89% | 7% | 7% | 15% | 66% | 68% | 0%
7 | CCn1c(-c2nonc2N)nc2c(C#CC(C)(C)O)nc(OC[C@H](N)c3ccccc3)cc21 [GSK943949] | 0% | 7% | 0% | 0% | 0% | 27% | 94.6% | 97.9% | 98% | 0% | 0% | 0% | 11% | 5% | 0% | 0% | 0% | 0% | 5% | 0%
8 | COc1cc(Nc2nccc(-c3c(-c4cccc(NC(=O)c5c(F)cccc5F)c4)nn4ccccc34)n2)cc(OC)c1OC [GSK323521] | 39% | 0% | 4% | 11% | 5% | 44% | 9% | 7% | 6% | 3% | 8% | 29% | 89% | 99.7% | 13% | 25% | 3% | 4% | 10% | 27%
9 | O=C(Nc1n[nH]c2cc(-c3ccoc3)ccc12)C1CC1 [SB-738481] | 100% | 4% | 0% | 0% | 15% | 18% | 0% | 0% | 0% | 61% | 51% | 22% | 62% | 90% | 0% | 21% | 29% | 0% | 0% | 7%
10 | Cc1ccc(C(=O)Nc2ccc(Nc3ccnc4cc(-c5nccs5)ccc34)cc2O)cc1.Cl [GW494702] | 19% | 0% | 6% | 0% | 0% | 9% | 1% | 0% | 0% | 0% | 0% | 0% | 28% | 74% | 10% | 7% | 0% | 4% | 0% | 0%
11 | CC(=O)Nc1nc2cnc(Nc3cc(NC(=O)c4cccc(C5(C#N)CC5)c4Cl)ccc3C)nc2s1 | 6% | 33% | 0% | 12% | 0% | 0% | 7% | 0% | 9% | 6% | 9% | 0% | 97.7% | 100% | 1% | 23% | 0% | 12% | 17% | 0%
12 | CSc1cccc2c(-c3ccncn3)c(-c3ccc(F)cc3)nn12 [GW514786] | 19% | 70% | 8% | 11% | 25% | 19% | 0% | 3% | 0% | 2% | 0% | 14% | 0% | 7% | 0% | 20% | 28% | 12% | 0% | 0%
13 | COCCOCCOc1cc2ncc3c4ccc(C#N)cc4[nH]c3c2cc1OC | 48% | 19% | 0% | 18% | 22% | 21% | 19% | 10% | 1% | 0% | 6% | 13% | 98.2% | 92.9% | 34% | 48% | 21% | 94.5% | 97.7% | 0%
14 | COc1ccc(-c2coc3ccc(-c4nnc(SCc5ccc(OC)c(C(F)(F)F)c5)o4)cc23)cc1 | 0% | 10% | 3% | 0% | 3% | 22% | 1% | 17% | 3% | 0% | 9% | 9% | 23% | 16% | 12% | 0% | 19% | 3% | 4% | 0%
15 | Cl.c1ccc(-c2ccc3c(Nc4ccc5[nH]ccc5c4)ccnc3c2)nc1 [GW440138] | 29% | 36% | 4% | 0% | 0% | 0% | 0% | 0% | 0% | 0% | 6% | 28% | 99.2% | 99.9% | 0% | 0% | 14% | 0% | 0% | 0%
16 | O=C(Nc1n[nH]c2nc(-c3ccc(O)cc3)ccc12)C1CC1 [SB-710363] | 0% | 92.1% | 0% | 0% | 72% | 0% | 0% | 0% | 11% | 61% | 56% | 6% | 48% | 32% | 5% | 28% | 14% | 5% | 0% | 0%
17 | CNC(=O)c1ccccc1Nc1nc(Nc2ccc(N3CCOCC3)cc2)ncc1Cl.Cl [GSK1576028] | 41% | 26% | 35% | 71% | 61% | 100% | 78% | 66% | 83% | 11% | 43% | 0% | 80% | 100% | 42% | 43% | 17% | 84% | 72% | 17%
18 | COc1ccc(Nc2nccc(NCCNC(=O)c3cc4ccccc4s3)n2)cc1 [GSK1379896] | 4% | 49% | 10% | 7% | 0% | 2% | 0% | 1% | 0% | 1% | 0% | 0% | 0% | 15% | 8% | 14% | 18% | 0% | 2% | 0%
19 | COc1ccc(Nc2nccc(N3CCC(NC(=O)Nc4cccc(OC)c4)C3)n2)cc1 (stereo not shown) [GSK1379742] | 22% | 0% | 0% | 44% | 27% | 0% | 0% | 0% | 0% | 4% | 0% | 21% | 0% | 23% | 15% | 10% | 2% | 17% | 0% | 13%
20 | Cc1ccc(C(=O)N2CC[C@@H](O)C2)cc1-n1c(C)cc(OCc2ccc(F)cc2F)c(Br)c1=O | 0% | 4% | 0% | 0% | 0% | 0% | 0% | 0% | 0% | 0% | 0% | 7% | 4% | 77% | 30% | 2% | 12% | 0% | 0% | 0%
